Screens as filed in PubChem BioAssay.
Jurkat NFkB inh: lowers PMA/ionomycin-induced NF-kB signal in Jurkat cells | PMA/ionomycin-induced NF-kB luciferase reporter, luminescence | inhibition, % at 4 µM | 330,000 compounds, 0.53% hits; in the data active = inhibition above about 50%
697 NFkB inh: inhibitors of the PMA/ionomycin-induced NF-kB reporter in 697 B cells; 697 B-cell NF-kB luciferase reporter, 16 h; inhibition, % at 4 µM; 330,000 compounds, 0.33% hits; in the data active = inhibition above about 35%
Beta apoptosis: beta cell apoptosis inhibition; INS-1E cytokine-induced death, ATP luminescence, 48 h; percent of positive-control rescue, neutral wells zero; protection from apoptosis, % (concentration not given with the values); 300,000 compounds, 0.8% hits; AID 435005;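 active = Every replicate reaches about 75%, or at least half do and their mean reaches it too, limit read from the data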;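 note: 0% = cytokine-treated negative control wells and 100% = positive control rescue; higher means more ATP so stronger rescue from cytokine killing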
Gli-Sufu antag: Gli-Sufu pathway antagonism | inhibition, % at 5 µM | Sufu-KO-LIGHT fibroblasts, Gli luciferase reporter luminescence | 340,000 compounds, 0.74% hits | AID 588413;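 active = inhibition above about 55%, limit read from the data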;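 note: 0% = DMSO-treated cells and 100% = wells with medium but no cells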
Jurkat NFkB conf: inhibitors of the PMA/ionomycin-induced NF-kB reporter in Jurkat cells, retest; shares compounds with Jurkat NFkB inh; Jurkat NF-kB luciferase, 16 h; 2,700 compounds, 27% hits; AID 435020; inhibition, % at 4 µM;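 active = inhibition reaching about 45% at 4 µM in either replicate, limit read from the data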;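 note: plate controls were PMA/ionomycin stimulated DMSO wells for no effect and unstimulated DMSO wells for full effect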
697 NFkB conf: inhibitors of the PMA/ionomycin-induced NF-kB reporter in 697 B cells, retest | shares compounds with 697 NFkB inh | 697 B-cell NF-kB luciferase, 16 h | inhibition, % at 4 µM | 2,000 compounds, 35% hits; in the data active = inhibition mostly above about 28%, no sharp cut-off; inactive = mostly below about 22%
Gli antag conf: confirmation of Gli-SUFU pathway antagonists. inhibition, % at 5 µM. shares compounds with Gli-Sufu antag. 2,500 compounds, 40% hits. Sufu-KO-LIGHT cells, Gli luciferase reporter, luminescence;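 active = mean inhibition at 5 µM reaching about 45%, limit read from the data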;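 note: plate controls were DMSO-treated cells for no effect and wells lacking cells for full effect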
Gli cytotox: cytotoxicity counter-screen for Gli-SUFU antagonists; cytotoxicity, % at 5 µM; 2,500 compounds, 32% hits; Sufu-KO-LIGHT cells cytotoxicity, ATP luminescence; AID 651994; shares compounds with Gli-Sufu antag;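 active = mean cytotoxicity at 5 µM above about 25%, limit read from the data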;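 note: cells exposed to compound overnight for roughly 16 to 18 hours; plate controls were DMSO wells with cells for no effect and medium without cells for full effect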
Wnt3a cs: inhibits Wnt3a reporter, counter-screen for Gli-SUFU antagonists. shares compounds with Gli-Sufu antag. Wnt-LIGHT cells, Wnt3a-driven luciferase reporter, luminescence. inhibition, % at 6.25 µM. 2,500 compounds, 20% hits;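 active = mean inhibition above about 25%, limit read from the data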
* marks the source's active call; other numbers are inactive results. Most compounds without a hit are left out; they make up all but 1.8% or so of the library.

`O=C(N/N=C\c1cc(Br)ccc1O)c1ccc(S(=O)(=O)N2CCCCC2)cc1` gave Jurkat NFkB inh 54*, 697 NFkB inh -26, Beta apoptosis 100*, Gli-Sufu antag 77*, Jurkat NFkB conf 32, Gli antag conf 76*, Gli cytotox 30* and Wnt3a cs 74*.
Screening COc1ccc(C(=O)OCC(=O)c2c[nH]c3ccccc23)c(OC)c1 returned Jurkat NFkB inh -9, 697 NFkB inh -28, Beta apoptosis -7 and Gli-Sufu antag -44.
For COc1cccc(/C=N/NC(=O)c2ccc(=O)[nH]n2)c1O the results were Jurkat NFkB inh -15, 697 NFkB inh -8, Beta apoptosis -4 and Gli-Sufu antag 2.
COc1cc(-c2noc(C)c2/C=C/c2ccc(OC(C)=O)cc2)cc(OC)c1OC was read as Jurkat NFkB inh 68*, 697 NFkB inh -45, Beta apoptosis 15, Gli-Sufu antag 53, Jurkat NFkB conf 49*, Gli antag conf 69*, Gli cytotox 58* and Wnt3a cs 5.
For Cc1cnc(NC(=O)Nc2ccc(Cl)cc2)s1 the results were Jurkat NFkB inh 81*, 697 NFkB inh 65*, Beta apoptosis 25, Gli-Sufu antag 76*, Jurkat NFkB conf 24, 697 NFkB conf 49*, Gli antag conf 49*, Gli cytotox 11 and Wnt3a cs -125.
CN(C)c1ccc(-c2n(C)c3ccccc3[n+]2C)cc1 was read as Jurkat NFkB inh 76*, 697 NFkB inh 42*, Gli-Sufu antag 80*, Jurkat NFkB conf 60*, 697 NFkB conf 57*, Gli antag conf 82*, Gli cytotox 36* and Wnt3a cs 27*.
Screening S=C(NCCCN1CCOCC1)N1CCN(c2nc(-c3ccc(Cl)cc3)cs2)CC1 returned Jurkat NFkB inh 51*, 697 NFkB inh 21, Beta apoptosis 85*, Gli-Sufu antag 52, Jurkat NFkB conf 20, Gli antag conf 37, Gli cytotox 17 and Wnt3a cs -81.
O=C(CCl)Nc1cc(S(=O)(=O)N2CCCCCC2)ccc1Cl was read as Jurkat NFkB inh 23, 697 NFkB inh 5, Beta apoptosis 1 and Gli-Sufu antag 10.
`Cc1ccc(S(=O)(=O)NCc2ccncc2)c(C)c1C` gave Jurkat NFkB inh 62*, 697 NFkB inh 31, Beta apoptosis 116*, Gli-Sufu antag 76*, Jurkat NFkB conf 68*, Gli antag conf 74*, Gli cytotox 28* and Wnt3a cs 37*.
For O=C(Cn1cc(C(F)(F)F)ccc1=O)N/N=C/c1ccc(Cl)c(Cl)c1 the results were Jurkat NFkB inh 9, 697 NFkB inh -5, Beta apoptosis -2, Gli-Sufu antag 50, Gli antag conf 17, Gli cytotox 8 and Wnt3a cs -49.
For O=C(O)c1ccc(N/N=C/c2ccc3nccnc3c2)cc1 the results were Jurkat NFkB inh 60*, 697 NFkB inh 20, Beta apoptosis 5, Gli-Sufu antag 55*, Jurkat NFkB conf 18, Gli antag conf 59*, Gli cytotox 35* and Wnt3a cs 101*.
O=C(Nc1ccccc1)/C(=C\c1cccs1)NC(=O)c1ccccc1 was read as Jurkat NFkB inh -1, 697 NFkB inh 11, Beta apoptosis -1 and Gli-Sufu antag 4.
CCCCC(=O)NC(c1ccc(Cl)cc1Cl)c1ccc2cccnc2c1O (stereo not drawn) was read as Jurkat NFkB inh 51*, 697 NFkB inh -25, Beta apoptosis 85*, Gli-Sufu antag 86*, Jurkat NFkB conf 75*, Gli antag conf 83*, Gli cytotox 34* and Wnt3a cs 82*.
For C=CCn1c(CCC(O)COCCC)n[nH]c1=S (stereo not drawn) the results were Jurkat NFkB inh -11, 697 NFkB inh 18, Beta apoptosis -3, Gli-Sufu antag 54, Gli antag conf 11, Gli cytotox 22 and Wnt3a cs -21.
